The values below come from PubChem BioAssay (NCATS).

Results filed as inconclusive are left out. Activity calls are given as the source filed them. Unless noted, calls come from the whole dose curve.

Assay [1] can be described thus: Cytotoxicity counterscreen for inhibitors of SARS-CoV-2 cell entry (AID 1645845). Note: nearly all actives have a fitted effect of over 50% in size. Note: potency is the fitted concentration of half-maximal effect. The settings on record: outcome: dose series up to 57.1 µM unless noted. The method, boiled down:
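Counterscreen run in the same HEK293-ACE2 line as the pseudotyped-particle entry assay, without particles. Viability after 48 h at 37 C was read as ATP luminescence, scaled between cell-containing and cell-free wells.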
For orientation: A counterscreen serves to expose hits that act by an unwanted route or on another target.

Assay [2] is described as follows: Primary qHTS to identify inhibitors of SARS-CoV-2 cell entry (AID 1645846). Note: nearly all actives have a fitted effect of over 45% in size. Note: potency is the fitted concentration of half-maximal effect. The settings on record: SARS-CoV-2 pseudovirus cell entry assay, luminescence; activity change, negative = inhibition: at 57.1 µM (top of the series) unless noted. The method in brief: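 Using luciferase-reporting pseudoviruses carrying Wuhan-Hu-1 spike, the screen tracks entry into stably ACE2-expressing cells over 48 hr. Activity is expressed relative to spike particles versus particles lacking any fusion protein.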

A short description of assay [3]: Primary qHTS for inhibitors of nuclear receptor binding SET domain protein 2 (NSD2) in an isogenic RCH-ACV NSD2 p.E1099K mutant (9B) (AID 1645876; active = well fitted curve in the direction sought with a large enough effect; an effect the other way counts as inactive or inconclusive; note: potency is the fitted concentration of half-maximal effect; nearly all actives have a fitted effect of over 70% in size). (In general: Quantitative high-throughput screening tests each substance at several concentrations.)
Assay [4] can be described thus: Primary qHTS for inhibitors of nuclear receptor binding SET domain protein 2 (NSD2) in an RCH-ACV wild type WT cells (2C) (AID 1645877; active = well fitted curve in the direction sought with a large enough effect; an effect the other way counts as inactive or inconclusive; note: potency is the fitted concentration of half-maximal effect; nearly all actives have a fitted effect of over 70% in size).
Assay [5] can be described thus: VSVG counterscreen qHTS to identify inhibitors of SARS-CoV-2 cell entry (AID 1645847). For activity change, negative = inhibition: % is set by controls: 0 for no effect and ±100 for the full control effect. Note: nearly all actives have a fitted effect of over 65% in size. Note: potency is the fitted concentration of half-maximal effect. The method, boiled down:
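Entry of VSV-G pseudotyped particles into human ACE2-expressing HEK293 cells was measured by luciferase luminescence 48 h after infection, with compound added 1 h beforehand.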

Assay [6] has as its target Glutathione peroxidase 1 (Homo sapiens) (UniProt P07203). Nature of the assay: Primary qHTS Assay for Inhibitors of Recombinant Selenoprotein Glutathione Peroxidase 1 (GPX1) (AID 1845191; active = well fitted curve in the direction sought with a large enough effect; an effect the other way counts as inactive or inconclusive; note: nearly all actives have a fitted effect of over 65% in size). The method in brief: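 GR-coupled readout: NADPH consumption tracked by fluorescence, ex 340/em 450 nm, at t=0 and after 15 min at RT. Final mix 10 nM GPX1, 1 mM GSH, 0.5 mM CHP, 0.5 mM NADPH, 100 nM GR, 0.01% BSA, following 30 min enzyme–compound preincubation.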

Assay [7] has as its target Phospholipid hydroperoxide glutathione peroxidase GPX4 (Homo sapiens) (UniProt P36969). The assay can be described thus: Primary qHTS Assay for Inhibitors of Recombinant Selenoprotein Glutathione Peroxidase 4 (GPX4) (AID 1845192; active = well fitted curve in the direction sought with a large enough effect; an effect the other way counts as inactive or inconclusive; note: % is set by controls: 0 for no effect and ±100 for the full control effect; nearly all actives have a fitted effect of over 65% in size). The method, boiled down: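 Steps: GPX4 plus compound, 30 min RT; add GR/GSH/NADPH master mix; start with cumene hydroperoxide; read 340/450 nm fluorescence at 0 and 15 min. Finals were 200 nM GPX4, 1 mM GSH, 0.5 mM CHP, 0.5 mM NADPH, 100 nM GR.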

Assay [8] in a line: qHTS drug screen for cell cycle checkpoint inhibitors in PARPi-resistant BRCA-mutant ovarian cancer cell lines. (AID 1963452). As to conditions: PEO1/OlaR viability, CellTiter-Glo luminescence, 96 h, stronger effect = lower value. The method, boiled down:
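PEO1, PEO4 and PEO1/OlaR ovarian cancer cells, 600 per well, exposed 96 h at 37C to a dilution series. Viability read by CellTiter-Glo luminescence, normalized to DMSO and empty wells; activity summarized as Z-AUC.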

The nature of assay [9]: KB-8-5-11 P-gp reporter qHTS against the NCATS DSHEA and TCM libraries (AID 1919977; active = well fitted curve in the direction sought with a large enough effect; an effect the other way counts as inactive or inconclusive; note: 0% is about no effect). The method, boiled down:
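Viability of drug-resistant KB-8-5-11 cells is measured by CellTiter-Glo luminescence following roughly 72 h treatment at 37C. Substances were titrated, with bortezomib as intraplate control.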

Assay [10] is described as follows: Validation screen for inhibitors of Lassa infection (AID 463096). Note: % is set by controls: 0 for no effect and ±100 for the full control effect.
The target of assay [11] is Alpha-galactosidase (Coffea arabica) (UniProt Q42656). Nature of the assay: Counterscreen for Glucocerebrosidase Inhibitors: qHTS Assay for Coffee Bean alpha-Galactosidase at pH 5.9 (AID 998; active = well fitted curve in the direction sought with a large enough effect; an effect the other way counts as inactive or inconclusive;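 note: plate controls were uninhibited enzyme for no effect and no-enzyme basal signal for full effect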). The method, boiled down:
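Enzyme 2 nM + cpd (0.7 nM–77 uM titration) + 4-MU-alpha-Gal 80 uM, pH 5.9 citrate/Tween-20, RT 20 min, NaOH/glycine stop pH 10, fluor 365/440. Normalized to no-enzyme and full-activity controls; Hill-fit AC50.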

Assay [12] deals with Bile acid receptor (Homo sapiens) (UniProt Q96RI1). Nature of the assay: qHTS assay for small molecule agonists of farnesoid X receptor signaling (AID 588527).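 Note: 0% = vehicle basal and 100% = reference agonist.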 The settings on record: HEK293T FXR-UAS-bla, beta-lactamase ratio, 16 h; stronger effect = higher value. The method, boiled down: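 FXR-UAS-bla HEK293T, 10% dialyzed FBS; cpds up to 92 uM titration, 16 h 37 C; CCF4 dye 2 h RT; fluorescence. Normalized to chenodeoxycholic acid 100 uM (100%) and DMSO (0%); Hill fit gives EC50, efficacy.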
Bile acid receptor (Homo sapiens), sequence (Q96RI1 whole entry, looked up): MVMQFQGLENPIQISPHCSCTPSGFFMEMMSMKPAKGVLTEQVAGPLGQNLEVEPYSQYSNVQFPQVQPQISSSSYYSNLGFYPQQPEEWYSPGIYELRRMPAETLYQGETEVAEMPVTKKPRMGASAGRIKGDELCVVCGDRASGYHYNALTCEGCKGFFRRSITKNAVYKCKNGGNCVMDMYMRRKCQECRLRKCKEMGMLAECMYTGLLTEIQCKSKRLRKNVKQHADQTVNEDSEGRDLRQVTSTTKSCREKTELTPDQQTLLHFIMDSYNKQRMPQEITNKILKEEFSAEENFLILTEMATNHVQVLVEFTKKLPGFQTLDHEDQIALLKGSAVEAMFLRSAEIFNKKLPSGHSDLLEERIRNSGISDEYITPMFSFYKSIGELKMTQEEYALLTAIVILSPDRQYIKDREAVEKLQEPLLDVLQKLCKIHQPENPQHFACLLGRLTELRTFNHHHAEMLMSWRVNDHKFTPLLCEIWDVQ

A short description of assay [13]: MultiTox-Fluor Cytotoxicity Assay - LYMP1-002 - Dead Cells (AID 960; active = well fitted curve in the direction sought with a large enough effect; an effect the other way counts as inactive or inconclusive; note: potency is the fitted concentration of half-maximal effect; nearly all actives have a fitted effect of over 60% in size). The method in brief:
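Cells were plated, rested 5 hr, then treated with compound dilution series for 16 hr at 37 C. After adding substrate reagent and 60 min at room temperature, dead-cell protease fluorescence gave concentration-response curves fitted by the Hill equation.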

Assay [14] in a line: qHTS profiling of the MIPE4 collection as inhibitors of Plasmodium falciparum (3D7) proliferation (AID 743344; call rule not given here;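 note: scaled between DMSO vehicle wells and 0.29 µM artemisinin as full inhibition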). As to conditions: P. falciparum 3D7 in erythrocytes, SYBR Green DNA fluorescence, 72 h; at 28.5 µM (top of the series). The method, boiled down:
(§1)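 Parasite DNA was quantified by SYBR Green I fluorescence (ex 485, em 535 nm) after overnight lysis in saponin/Triton buffer at room temperature. Cultures at 0.3% parasitemia and 2.5% hematocrit were first exposed to compound for 72 h at 37 C; signals were normalised to artemisinin (0.29 uM) and vehicle wells.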

The nature of assay [15]: qHTS profiling of the MIPE4 collection as inhibitors of Plasmodium falciparum (DD2) proliferation (Rep 2) (AID 743346; call rule not given here). The settings on record: P. falciparum Dd2 in erythrocytes, SYBR Green DNA, 72 h; at 28.5 µM (top of the series). The method in brief: as §1
Assay [16] is described as follows: qHTS profiling of the MIPE4 collection as inhibitors of Plasmodium falciparum (HB3) proliferation (AID 743347; call rule not given here;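 note: plate controls were DMSO vehicle wells for no effect and artemisinin wells for full effect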). As to conditions: P. falciparum HB3 in erythrocytes, SYBR Green DNA, 72 h; at 28.5 µM (top of the series). The method, boiled down:
as §1

Phospholipid hydroperoxide glutathione peroxidase GPX4 (Homo sapiens), sequence (P36969 whole entry, looked up): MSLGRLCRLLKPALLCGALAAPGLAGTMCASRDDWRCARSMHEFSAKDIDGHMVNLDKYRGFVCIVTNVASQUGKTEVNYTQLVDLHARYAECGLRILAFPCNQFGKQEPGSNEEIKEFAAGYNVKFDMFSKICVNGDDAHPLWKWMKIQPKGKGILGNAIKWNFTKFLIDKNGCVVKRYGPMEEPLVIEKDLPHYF
Alpha-galactosidase (Coffea arabica), sequence (Q42656 whole entry, looked up): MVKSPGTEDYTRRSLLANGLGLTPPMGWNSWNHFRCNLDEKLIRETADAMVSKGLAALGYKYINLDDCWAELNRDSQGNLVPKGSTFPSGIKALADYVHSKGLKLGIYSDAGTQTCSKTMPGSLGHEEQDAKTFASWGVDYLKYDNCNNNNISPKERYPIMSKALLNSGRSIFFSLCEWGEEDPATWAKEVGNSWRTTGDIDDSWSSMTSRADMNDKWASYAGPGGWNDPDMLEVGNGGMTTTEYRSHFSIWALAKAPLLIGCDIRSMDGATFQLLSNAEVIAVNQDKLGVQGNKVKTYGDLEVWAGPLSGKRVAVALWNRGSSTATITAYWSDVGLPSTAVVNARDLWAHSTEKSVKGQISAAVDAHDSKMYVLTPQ
Glutathione peroxidase 1 (Homo sapiens), sequence (P07203 whole entry, looked up): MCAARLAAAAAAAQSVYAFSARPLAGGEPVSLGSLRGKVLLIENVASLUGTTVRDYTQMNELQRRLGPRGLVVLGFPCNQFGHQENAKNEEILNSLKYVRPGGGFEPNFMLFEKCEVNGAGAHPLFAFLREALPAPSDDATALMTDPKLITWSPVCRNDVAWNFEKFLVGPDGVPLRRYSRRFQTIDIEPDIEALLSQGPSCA

In the case of `Cc1sc2c(c1C)C(c1ccc(Cl)cc1)=NC(CC(N)=O)c1nnc(C)n1-2` (stereo not drawn), in [1], the Potency result is “inactive”. Also, the activity change, negative = inhibition in assay [2] is -23.3%. Besides, the Potency was 0.105 µM (active) in assay [3] and 0.132 µM (active) in assay [4].
Consider `CON(C)C(=O)N1N=C(c2cc(F)ccc2F)S[C@@]1(CCCN)c1ccccc1`, for which the Potency result in assay [1] was “inactive”. For the same molecule, the activity change, negative = inhibition in assay [2] was -86.6%. Further, the Potency in assay [5] is 0.0241 µM (active).
As for `CNC(=O)c1ccc(Nc2ncc(C(F)(F)F)c(NCc3nccnc3N(C)S(C)(=O)=O)n2)cc1`, the Potency in [2] was 0.891 µM (active).
On to `CN1CC[C@@H](NC(=O)Nc2ccc(C#N)cc2)C[C@@H]1c1nc2ccccc2[nH]1`, for which, in assay [1], the Potency entry is “inactive”. Further, the activity change, negative = inhibition in [2] was -7.47%. Moreover, in assay [5], the Potency was 24.1 µM (active).
On the same counts, the results for `CCC(=O)OCC(=O)C1(OC(=O)CC)C(C)CC2C3CCC4=CC(=O)C=CC4(C)C3(F)C(O)CC21C` (stereo not drawn) are “inactive”, -47% and 1.92 µM (active).
On to `[2H]c1nc(C)nc([2H])c1-c1cc(NC[C@@H](C)c2cccc3c(C(=O)NC)ccnc23)ncn1`, for which the activity change, negative = inhibition in [2] was 0.426%.
Take `CC1(C)C(=O)N(c2ccc(C#N)c(C(F)(F)F)c2)C(=S)N1Cc1ccc(-c2cn[nH]n2)cc1`: the Potency result in assay [1], in [6] and in assay [7] was “inactive” throughout. In addition, the values for the Z-AUC in assay [8], in assay [8] (measured here: PEO1 parental Z-AUC) and in [8] (measured here: PEO4 Z-AUC) were 0.1 (inactive), 0.427 and 0.68, respectively.
With `CCCCc1nc2cc(/C=C/C(=O)NO)ccc2n1CCN(CC)CC`, in [2], the Potency result is “inactive”.
For the molecule `O=C(O)C[C@H]1CCc2c1[nH]c1ccc(OCc3ccc(C4CCCC4)c(C(F)(F)F)c3)cc21`, the activity change, negative = inhibition in [2] is -95.5%.
`COC1CC(C(=O)c2ccc3c(N)ncc(-c4ccc(-c5cnn(C)c5)cc4)c3n2)C1` (stereo not drawn): the Potency result in assay [1] and in assay [5] was “inactive” each time. Further, the Potency in assay [2] is 8.91 µM (active).
Regarding `O=C(NO)c1cnc(N2C[C@H]3C[C@@H]2CN3c2cc(C(F)(F)F)ccn2)nc1`, the Potency result in assay [2] is “inactive”.
Consider `Cn1cc(/C=C2\C(=O)Nc3cccnc32)c2ccccc21`, for which the Potency result in assay [1] was “inactive”. Also, in assay [2], the activity change, negative = inhibition was -43.1%. For the same molecule, the Potency in [5] was 0.152 µM (active).
In the case of `C[C@H]1[C@H](C)CC[C@]2(C(=O)O)CC[C@]3(C)C(=CC[C@@H]4[C@@]5(C)C[C@@H](O)[C@H](O)[C@@](C)(CO)[C@@H]5CC[C@]43C)[C@H]12`, the Potency result in assay [1], in assay [2] and in assay [9] was “inactive” each time.
As to `CC(C)OC(=O)[C@H](C)N[P@](=O)(OC[C@H]1O[C@@H](n2ccc(=O)[nH]c2=O)[C@](C)(F)[C@@H]1O)Oc1ccccc1`, the Potency entry in [1] is “inactive”. The activity change, negative = inhibition in [2] was -40%. For the same molecule, the Potency in [5] was 30.4 µM (active).
Regarding `Cc1c(NC(=O)c2cc(C(N)=O)nc3cc(F)ccc23)c(C(F)(F)F)nn1Cc1ccc(C(C)(C)C)cc1`, the activity change, negative = inhibition in assay [2] was -95.1%.
For `C[C@H]1CC2[C@@H]3CCC4=CC(=O)C=C[C@]4(C)[C@@]3(F)[C@@H](O)C[C@]2(C)[C@@]1(O)C(=O)CO` (stereo partly drawn), the Potency entry in [10], in assay [1] and in assay [2] was “inactive” throughout.
Take `CNC(=O)CCc1cc(-c2ccc(-c3ccc(C(F)(F)F)cc3)cc2)n(-c2ccc(N3CCNCC3)cc2)n1`: the activity change, negative = inhibition in [2] was -95.7%.
Take `C=CC(=O)Nc1cccc(Nc2nc(Nc3ccc(Oc4ccnc(C(=O)NC)c4)cc3)ncc2F)c1`: the Potency in [2] was 22.4 µM (active).
Same read-out and setting: next, `CCNCCc1ccc(CN(CC)c2cc(OC)ccc2[C@@H]2CCc3cc(O)ccc3C2)cc1`: 31.6 µM (active).
Regarding `CN(CCOc1ccc(C[C@H](Nc2ccccc2C(=O)c2ccccc2)C(=O)O)cc1)c1ccccn1`, the result in [11] was inactive. Also, the Potency result in assay [10] and in [1] was “inactive” in each case. Besides, the activation in assay [12] is -7.09% (inactive).
`COc1cc(/C=C/C(=O)CC(=O)/C=C/c2ccc(O)c(OC)c2)ccc1O`: the Potency in assay [13] and in assay [1] was 31.6 µM (active) in each case.
On to `O=C(NCc1ccccc1)c1csc(Nc2ccncn2)n1`, for which the parasite growth, % of DMSO control in [14] turned out to be 30.1%. Further, the parasite growth, % of control (lower = inhibition) in assay [15] was 36.6%. Further, the growth, % of control in assay [16] was determined as 31.7%. For the same molecule, the Potency result in [1] was “inactive”.
